The source of these data is PubChem BioAssay (NCATS).

Records with an inconclusive call do not appear. Unmarked numbers belong to inactive results. Activity calls are given as the source filed them. Unless noted, the call rests on the fitted dose curve.

Assay [1] in a line: Primary qHTS for Huh7 cytotoxicity: counterscreen for inhibitors of MERS-S pseudotyped particle cell entry (AID 1479147). On activity change, negative = cytotoxicity: on the % scale 0 is the no-effect control and ±100 the full control effect. Conditions: cell viability read-out; series mostly up to 57.1 µM. A general note: Quantitative high-throughput screening tests each substance at several concentrations.
Assay [2] can be described thus: Primary qHTS for Vero E6 cytotoxicity: counterscreen for inhibitors of SARS-S pseudo-typed particle cell entry (AID 1479150). Further: potency means the concentration at half of the fitted maximal effect. On activity change, negative = cytotoxicity: on the % scale 0 is the no-effect control and ±100 the full control effect. Conditions: cell viability; series mostly up to 57.1 µM.
The nature of assay [3]: Confirmatory qHTS for VERO E6 Cytotoxicity Assay: Counterscreen for SARS-CoV-2 CPE Assay (AID 1508605). Further: nearly all actives have a fitted effect of over 60% in size. Further: potency means the concentration at half of the fitted maximal effect. Conditions: cell viability luminescence; series mostly up to 20 µM.
A short description of assay [4]: Confirmatory qHTS for activators (rescue) of SARS-CoV-2 Cytopathic Effect (CPE) (AID 1508606). Further: nearly all actives have a fitted effect of over 70% in size. Further: potency means the concentration at half of the fitted maximal effect. Conditions: Vero E6 SARS-CoV-2 CPE rescue, viability luminescence; series mostly up to 20 µM.
Assay [5] is described as follows: Primary qHTS for inhibitors of MERS-S pseudo-typed particle cell entry (AID 1479149). Further: nearly all actives have a fitted effect of over 60% in size. Further: potency means the concentration at half of the fitted maximal effect. On activity change, negative = inhibition: on the % scale 0 is the no-effect control and ±100 the full control effect. Conditions: MERS-S pseudotyped particle entry, luciferase; series mostly up to 57.1 µM.
Assay [6] is described as follows: Primary qHTS for inhibitors of La Crosse Virus (LACV) - induced cell death in SH-SY5Y cells (AID 1508616; active means well fitted inhibition curve with a large enough effect;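 further: top concentration of the series differs between compounds; 0% = infected DMSO wells and 100% = uninfected DMSO wells; higher means more rescue of cells from virus-induced death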). Conditions: SH-SY5Y LACV cytopathicity rescue, ATP luminescence, 6 d; series mostly up to 9.63 µM. In outline:
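Cytopathicity rescue screen: compounds pinned onto SH-SY5Y cells, which are then infected with LACV (MOI 0.01) and held 6 days at 37C. Percent activity is scaled between infected DMSO control and uninfected DMSO control.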

The nature of assay [7]: Primary qHTS for inhibitors of SARS-S pseudo-typed particle cell entry (AID 1479145). Further: potency means the concentration at half of the fitted maximal effect; nearly all actives have a fitted effect of over 45% in size. Conditions: SARS-S pseudotyped particle cell entry, luciferase reporter; series mostly up to 57.1 µM.

`O=C(c1cc(Cc2n[nH]c(=O)c3ccccc23)ccc1F)N1CCN(C(=O)C2CC2)CC1`: the Potency entry in assay [1] and in assay [2] was “inactive” each time.
Regarding `CN(C)c1ccc(C2Nc3ccc4ccccc4c3C3=C2C(=O)CC(C)(C)C3)cc1Br` (stereo unspecified), the Potency entry in assay [3] and in assay [4] was “inactive” each time.
Take `CS(=O)(=O)Nc1ccc([N+](=O)[O-])cc1Oc1ccccc1`: the Potency entry in assay [1], in assay [5] and in assay [2] was “inactive” in each case.
Consider `CC(C)(C)c1cc(C(C)(C)C)c(NC(=O)c2c[nH]c3ccccc3c2=O)cc1O`, for which the Potency result in assay [1], in assay [5] and in assay [2] was “inactive” throughout.
On to `Cn1cncc1[C@@](N)(c1ccc(Cl)cc1)c1ccc2c(c1)c(-c1cccc(Cl)c1)cc(=O)n2C`, for which the Potency result in assay [1] and in assay [2] was “inactive” each time.
On to `CCCCCCCc1ccc(CCc2cccc(O)c2C(=O)O)cc1`, for which the Potency result in assay [3] is “inactive”.
On to `CC(C)CCCC(C)CCCC(C)CCCCC(C)CCCC(C)CCCC(C)C` (stereo unspecified), for which the Potency entry in assay [1], in assay [5] and in assay [2] was “inactive” throughout.
With `CCOP(=O)(OCC)C(C)NC(=O)N(CCCl)N=O` (stereo unspecified), the Potency entry in assay [1], in assay [5] and in assay [2] was “inactive” each time.
For the molecule `Cc1c(C(=O)Nc2ccc(N3C[C@@H](C)O[C@@H](C)C3)nc2)cccc1-c1ccc(OC(F)(F)F)cc1`, the Potency result in assay [1] and in assay [2] was “inactive” in each case. Besides, the Potency in assay [5] was 20 µM (active).
For `C[C@@H]1CCN(C(=O)CC#N)C[C@@H]1N(C)c1ncnc2[nH]ccc12`, the Potency entry in assay [1], in assay [5] and in assay [2] was “inactive” throughout.
As to `CCOc1cc2ncc(C#N)c(Nc3ccc(OCc4ccccn4)c(Cl)c3)c2cc1NC(=O)/C=C/CN(C)C`, the outcome in assay [1] is “inactive [at 11.4 µM]”. Further, in assay [5], the activity change, negative = inhibition is -11.6% [at 11.4 µM]. In addition, in assay [2], the activity change, negative = cytotoxicity is -35.9% [at 11.4 µM].
Take `CC[C@H](Nc1ncnc2nc[nH]c12)c1nc2cccc(F)c2c(=O)n1-c1ccccc1`: the Potency result in assay [1], in assay [5] and in assay [2] was “inactive” in each case.
Regarding `COc1cccc2c1CCCC2CCCN1CCN(C2CCCCC2)CC1` (stereo unspecified), the Potency result in assay [3] is “inactive”. For the same molecule, the Potency in assay [4] was 11.2 µM (active).
On the same counts, the results for `O=C(c1ccc(Nc2nccc(-c3cc4ccccc4s3)n2)cc1)N1CCC(N2CCCC2)CC1` are 10 µM (active) and 3.55 µM (active).
For `CC(C)(C)C(O)/C=C/c1ccc2c(c1)OCO2` (stereo unspecified), the Potency entry in assay [1], in assay [5] and in assay [2] was “inactive” in each case.
With `Cc1ccccc1N=Nc1ccc(N=Nc2c(O)ccc3ccccc23)c(C)c1`, the Potency entry in assay [1], in assay [5] and in assay [2] was “inactive” throughout.
In the case of `COc1cc2c(cc1OC)CC(=O)N(CCCN(C)C[C@H]1Cc3cc(OC)c(OC)cc31)CC2`, the Potency result in assay [1], in assay [5] and in assay [2] was “inactive” in each case.
As to `CCN(CC)CCCCNc1nc2cc(Cl)c(Cl)cc2nc1-c1ccc(-c2cccs2)s1`, the Potency in assay [3] is 10 µM (active).
As for `N#CC[C@H](C1CCCC1)n1cc(-c2ncnc3[nH]ccc23)cn1`, the Potency result in assay [1], in assay [5] and in assay [2] was “inactive” throughout.
Take `CC(=O)N[C@@H](Cc1ccc(O)cc1)C(=O)O`: the Potency entry in assay [1], in assay [5] and in assay [2] was “inactive” each time.
Consider `Oc1c(I)cc(I)c2cccnc12`, for which the Potency result in assay [1] and in assay [2] was “inactive” each time.
For the molecule `CCCN(CCC)c1c([N+](=O)[O-])cc(S(N)(=O)=O)cc1[N+](=O)[O-]`, the call in assay [6] was inactive.
Regarding `Cc1ccc(C(=O)Nc2ccc(CN3CCN(C)CC3)c(C(F)(F)F)c2)cc1C#Cc1cnc2cccnn12`, the Potency in assay [7] was 3.55 µM (active); in assay [2] it was 22.4 µM (active).
Regarding `Cc1cn(-c2cc(NC(=O)c3ccc(C)c(Nc4nccc(-c5cccnc5)n4)c3)cc(C(F)(F)F)c2)cn1`, the Potency result in assay [1], in assay [5] and in assay [2] was “inactive” in each case.
On to `CCCS(=O)(=O)Nc1ccc(F)c(C(=O)c2c[nH]c3ncc(-c4ccc(Cl)cc4)cc23)c1F`, for which the Potency result in assay [1] and in assay [2] was “inactive” in each case.
For `Nc1ccc(C(=O)c2cc3c(ccc4ccccc43)[nH]2)cc1`, in assay [3], the Potency was 14.1 µM (active).
Regarding `C#CC(C)(CC)OC(=O)c1ccccc1C(=O)O` (stereo unspecified), the Potency entry in assay [1], in assay [5] and in assay [2] was “inactive” in each case.
Regarding `COc1cc2nccc(Oc3ccc(NC(=O)C4(C(=O)Nc5ccc(F)cc5)CC4)cc3)c2cc1OC`, the Potency entry in assay [1] and in assay [2] was “inactive” throughout.
Take `S=C(NCc1ccc2c(c1)OCO2)N1CCN(c2ncnc3c2oc2ccccc23)CC1`: the Potency in assay [4] was 3.55 µM (active).
Turning to `Cc1cc(C(=O)NNCc2ccccc2)no1`, the Potency entry in assay [1], in assay [5] and in assay [2] was “inactive” in each case.
For `COc1c(C)cnc(Cn2cnc3c(Cl)nc(N)nc32)c1C`, the Potency entry in assay [3] is “inactive”.
For the molecule `Clc1ccccc1CN1CCc2sccc2C1`, the Potency result in assay [1], in assay [5] and in assay [2] was “inactive” in each case.
On to `C[C@@H](N)C(=O)O`, for which the Potency entry in assay [1], in assay [5] and in assay [2] was “inactive” each time.
For the molecule `Cc1nnc(C(C)C)n1C1CC2CCC(C1)N2CC[C@H](NC(=O)C1CCC(F)(F)CC1)c1ccccc1` (stereo partly specified), the Potency entry in assay [1], in assay [5] and in assay [2] was “inactive” throughout.
